Experimental data as given in PubChem BioAssay (Tox21).
Results filed as inconclusive are left out. Entries that show only a call come without a potency. Unmarked numbers belong to inactive results. The source made the active and inactive calls. Calls come from the whole dose curve; as a rule, active = well fitted cell-killing curve with a large enough effect in the repeat runs; inconclusive = weak or mixed curves, or effect the other way; inactive = flat fitted curve, though single readings scatter.

What was measured:
[1] = cAMP Responsive Elements (CRE) small molecule antagonists, cell-based qHTS assay: qHTS cell viability counter screen (AID 2060913); note: nearly all actives have a fitted effect of over 40% in size
Summary of the method: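 Cytotoxicity counter screen multiplexed with the CRE-bla antagonist read: HEK293T cells in DMEM with dialyzed FBS and 25 mM HEPES were treated 3 hrs under 0.25 uM final NKH477, then viability measured by CellTiter-Glo luminescence.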

[2] = cAMP Responsive Elements (CRE) small molecule agonists, cell-based qHTS assay: qHTS cell viability counter screen (AID 2060914);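 note: viability read after 3 h of compound exposure; nearly all actives have a fitted effect of over 50% in size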
Summary of the method: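 HEK 293T CRE-bla; DMEM + 10% dialyzed FBS, 25 mM HEPES; 18 h pre-incubation; compound 3 h, 37 °C/5% CO2; CellTiter-Glo added after reporter read; luminescence after 30 min RT.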
Potency is the fitted concentration of half-maximal effect.

SMILES	Potency [1]	Potency [2]	viability change, negative = cytotoxic [1]	activity change, negative = cytotoxicity [2]
Nc1ccc(Cl)cc1C(=O)c1ccccc1F	inactive	inactive		
Nc1nc(N)nc(N)n1	inactive	inactive		
COP(=O)(OC)OC	inactive	inactive		
O=C1CN2CCOC2(c2ccccc2Cl)c2cc(Cl)ccc2N1 (stereo not drawn)	inactive	inactive		
CNC(=O)N(C)c1nc2ccccc2s1	inactive	inactive		
Cc1cccc(Cc2cnc[nH]2)c1C	inactive	inactive		
CCOP(=O)(SC(C)CC)N1CCSC1=O (stereo not drawn)	inactive	inactive		
[CH3][Sn]([CH3])([Cl])[Cl]	inactive	inactive		
COC12CC[C@@]3(C[C@@H]1C(C)(O)C(C)(C)C)[C@H]1Cc4ccc(O)c5c4[C@@]3(CCN1CC1CC1)[C@H]2O5 (stereo partly drawn)	60.7 µM (active)	inactive		
Nc1ccc([N+](=O)[O-])cc1	inactive	6.11 µM (active)		
CCC1(c2ccccc2)CCC(=O)NC1=O (stereo not drawn)	inactive	inactive		
CCCC1CCCCN1 (stereo not drawn)	inactive	inactive		
COCc1cnc(C2=NC(C)(C(C)C)C(=O)N2)c(C(=O)O)c1 (stereo not drawn)	inactive	inactive		
COP(=S)(OC)Oc1ccc(Sc2ccc(OP(=S)(OC)OC)cc2)cc1	inactive	inactive		
O=C1CN=C(c2ccccc2)c2cc([N+](=O)[O-])ccc2N1	inactive	inactive		
c1ccc2c(c1)[nH]c1cnccc12	inactive	inactive		
CC(C)(C)c1ccc(CSc2cnn(C(C)(C)C)c(=O)c2Cl)cc1	inactive	inactive		
O=NN1CCCCC1	inactive	inactive		
COC1=CC(=O)O[C@@H](/C=C/c2ccc3c(c2)OCO3)C1	inactive	inactive		
Cc1cccc(OP(=O)(Oc2cccc(C)c2)Oc2cccc(C)c2)c1	inactive	inactive		

SMILES	Potency [1]	Potency [2]	viability change, negative = cytotoxic [1]	activity change, negative = cytotoxicity [2]
CNC(=O)CSP(=S)(OC)OC	inactive	inactive		
CC(C)=CC1C(C(=O)OCc2cccc(Oc3ccccc3)c2)C1(C)C (stereo not drawn)	inactive	inactive		
CCCN(CCC)c1c([N+](=O)[O-])cc(C(F)(F)F)cc1[N+](=O)[O-]	inactive	inactive		
COc1cc(Cl)c(OC)cc1Cl	inactive	inactive		
Cc1ccc(N(SC(F)(Cl)Cl)S(=O)(=O)N(C)C)cc1	inactive	inactive		
Cc1cccc([N+](=O)[O-])c1	inactive	inactive		
CC(=O)[O-].CC(=O)[O-].O.O.[Cd+2]	53.7 µM (active)	inactive		
Cc1nc2ccccc2c(=O)n1-c1ccccc1Cl	inactive	inactive		
[Cl][Hg][c]1ccccc1	19.3 µM (active)	30.6 µM (active)		
CC(=O)OCC1=C(C(=O)O)N2C(=O)[C@@H](N)[C@H]2SC1			-1.82% [at 18.9 µM]	1.16% [at 18.9 µM]
O=C(O)c1cccc(Cl)c1	inactive	inactive		
COc1cc(-c2ccc(N)c(OC)c2)ccc1N	inactive	inactive		
CC(=O)[O-].CC(=O)[O-].CC(=O)[O-].[Cr+3]	inactive	inactive		
CC(Oc1cc(Cl)c(Cl)cc1Cl)C(=O)O (stereo not drawn)	inactive	inactive		
Cc1c(Cl)c(=O)oc2cc(OP(=O)(OCCCl)OCCCl)ccc12	inactive	inactive		
O=c1ssc(Cl)c1Cl	inactive	inactive		
CCCCOCC1CO1 (stereo not drawn)	inactive	inactive		
COCC(C)N(C(=O)CCl)c1c(C)csc1C (stereo not drawn)	inactive	inactive		
CC(=O)/C=C/c1ccccc1	inactive	inactive		
CCN(CC)N=O	inactive	inactive		

SMILES	Potency [1]	Potency [2]	viability change, negative = cytotoxic [1]	activity change, negative = cytotoxicity [2]
Brc1ccccc1	inactive	inactive		
COc1ccc2c3c1O[C@H]1[C@@H](O)C=C[C@H]4[C@@H](C2)N(C)CC[C@@]341	inactive	inactive		
Nc1cccc2ccccc12	inactive	inactive		
O=C(NC(=O)c1c(F)cccc1F)Nc1ccc(Cl)cc1	inactive	inactive		
BrCc1ccc(Br)cc1	inactive	inactive		
NC1=NC(=O)C(c2ccccc2)O1 (stereo not drawn)	inactive	inactive		
CC(Br)C(=O)O (stereo not drawn)	inactive	inactive		
C=CC1CC=CCC1 (stereo not drawn)	inactive	inactive		
CN(C)c1nc(=O)n(C2CCCCC2)c(=O)n1C	inactive	inactive		
O=S(=O)(Cl)c1ccccc1	inactive	inactive		
[O-][Cl+2]([O-])O	inactive	inactive		
CSc1nc(NC(C)C)nc(NC(C)C)n1	inactive	inactive		
CSC1=N[C@@](C)(c2ccccc2)C(=O)N1Nc1ccccc1	inactive	inactive		
CCC12COCN1COC2	inactive	inactive		
CC(C)NC(=O)N1CC(=O)N(c2cc(Cl)cc(Cl)c2)C1=O	inactive	inactive		
O=C(NCO)NCO	inactive	inactive		
O=C(O)COc1ccc(Cl)cc1Cl	inactive	inactive		
CS(=O)(=O)c1cc(C(F)(F)F)ccc1C(=O)c1cnoc1C1CC1	inactive	inactive		
O.O.O.O=C([O-])[C@H]([O-])[C@@H]([O-])C(=O)[O-].O=C([O-])[C@H]([O-])[C@@H]([O-])C(=O)[O-].[K+].[K+].[Sb+3].[Sb+3]	inactive	inactive		
